target: T1, Aspartate--tRNA(Asp/Asn) ligase (Mycobacterium tuberculosis (strain ATCC 25618 / H37Rv)) (UniProt P9WFW3); experiment: Assay for Asp RNA synthetase-1 from Mycobacterium tuberculosis; type: functional; design: scale not given: direction of the effect not stated beside the values; conditions: 30 µM; further: in the data most compounds retested in dose-response had high values
T1 sequence (whole entry): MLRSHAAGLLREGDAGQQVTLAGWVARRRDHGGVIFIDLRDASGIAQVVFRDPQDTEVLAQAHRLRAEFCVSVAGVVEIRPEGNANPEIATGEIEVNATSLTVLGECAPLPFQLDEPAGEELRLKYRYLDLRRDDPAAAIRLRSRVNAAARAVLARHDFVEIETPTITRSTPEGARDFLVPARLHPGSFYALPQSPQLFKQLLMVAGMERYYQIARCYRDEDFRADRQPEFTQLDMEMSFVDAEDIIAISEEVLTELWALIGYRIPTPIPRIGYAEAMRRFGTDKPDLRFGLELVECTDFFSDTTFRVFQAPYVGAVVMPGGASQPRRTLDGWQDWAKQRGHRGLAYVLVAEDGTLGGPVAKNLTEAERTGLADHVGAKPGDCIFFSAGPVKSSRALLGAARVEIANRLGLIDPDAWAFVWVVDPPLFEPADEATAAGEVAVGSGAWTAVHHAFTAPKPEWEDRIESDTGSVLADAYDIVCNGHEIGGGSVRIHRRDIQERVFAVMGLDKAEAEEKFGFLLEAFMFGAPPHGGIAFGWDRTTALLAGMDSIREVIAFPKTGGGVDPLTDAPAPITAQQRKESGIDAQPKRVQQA

SMILES	Percent Effect
CCN1CCN(c2ccc(CNC(=O)c3c(C)noc3C)cn2)CC1	-3.84%
CN(C)C(=O)NC1COC2(CCN(Cc3ccccc3)CC2)C1 (stereo not given)	-3.84%
O=C(CSC1CCc2ccccc2NC1=O)NCCO (stereo not given)	0.805%
CN(C)C(=O)N1CCN(CCn2nc3ccccn3c2=O)CC1	-3.02%
O=C(c1ccc2c(c1)OCO2)N1CCCC(n2cccn2)C1 (stereo not given)	4.23%
CC(=O)N1CCC(c2nccnc2Oc2ccccc2)CC1	-0.819%
Cc1nc(C)n(CC2CCCN(CCOc3cccc(C#N)c3)C2)n1 (stereo not given)	2%
CC1(C(=O)N2CCOCC2)CN(Cc2ccccn2)CCO1 (stereo not given)	8.77%
CN(Cc1ccco1)C[C@H]1OC[C@@H]2CCN(Cc3cccnc3)C[C@@H]21	3.55%
Cc1csc(N2CCCN(Cc3noc(C)n3)CC2)n1	1.56%
CCOc1ccc(CN(C)C(=O)NC(C)c2nncn2C)cc1 (stereo not given)	0.975%
CCc1nc(CN2CCCN(C(=O)c3cnc[nH]3)CC2)cs1	-2.77%
CS(=O)(=O)NCc1n[nH]c2c1CCN(C(=O)c1ccsc1)C2	9.64%
COc1cc(CC(O)CO)c(OC)c2c1OCO2 (stereo not given)	-3.19%
Cn1cc(CN2CC[C@H]3C[C@H](c4nc(C5CC5)cs4)O[C@@H]3C2)cn1	-0.624%
CNc1cncc(C2CCCN2C(=O)c2ccc3oc(=O)n(C)c3c2)n1 (stereo not given)	5.14%
Cc1noc(C)c1-c1cncc(C2CCCN2Cc2ccncc2)n1 (stereo not given)	1.92%
CO[C@@H]1CC[C@H]2[C@H]1OCCN2C(=O)c1ccc(C)o1	2.26%
CNS(=O)(=O)c1cccc(C(C)NCc2cccc(OC)c2)c1 (stereo not given)	0.915%
CCc1nnsc1C(=O)N1CCOC(c2nc(C)n[nH]2)C1 (stereo not given)	-2.08%

SMILES	Percent Effect
Cc1nnc(CN2CCN(CCOc3ccccc3C#N)CC2)n1C	3.6%
CCN1CCN(c2ncc(-c3cc(C)no3)c(-c3ccoc3C)n2)CC1	0.313%
O=C(CC1CC1)NCc1cc(=O)n2c(n1)CN(Cc1ccoc1)CCC2	-2.64%
CCc1nnsc1C(=O)NC1CCN(c2ccccn2)CC1	-5.57%
O=C(Cn1cc(-c2ccccc2)ncc1=O)Nc1ccncc1	1.91%
COCCNC(=O)[C@H]1CN(Cc2scnc2C)C[C@H]2OCC[C@@H]12	-3.26%
Fc1cccc(Oc2ccc(CNCC3CNc4ccnn4C3)cn2)c1 (stereo not given)	-6.37%
c1cnnc(N2CCCC2CNCc2nc(-c3ccsc3)no2)c1 (stereo not given)	-0.433%
CSCC(C)(O)CNC(=O)c1ccc(Br)cc1C (stereo not given)	-3.46%
COc1ccccc1-c1cc(C(F)(F)F)c2c(C)nn(CC(=O)O)c2n1	3.1%
CCN(CC1CCOC1)C(=O)Nc1ccc(-n2cncn2)nc1 (stereo not given)	-0.722%
CN(C)c1ccc(C(=O)N2CCN(Cc3cscn3)CC2)cc1F	5.95%
CCN(C(=O)CS(=O)(=O)Cc1cc(Cl)c2c(c1)OCCCO2)C1CC1	-0.343%
CC1CN(C)c2ccccc2CN1C(=O)c1ccncc1 (stereo not given)	6.3%
COc1ncc(NC(=O)Nc2cc(C)ccc2OC)cn1	1.65%
CN(Cc1ccc(F)cc1)C(=O)NCC1(N2CCOCC2)CCSC1 (stereo not given)	-1.08%
c1ccc(-c2cnc(CNC3CCCN(c4cccnn4)C3)o2)cc1 (stereo not given)	-3.48%
Cc1cccc(NC2CCN(C(=O)Nc3cc(F)cc(F)c3)CC2)n1	-4.31%
Cc1ncsc1CN1C[C@@H]2COC[C@]2(C(=O)NCC2CC2)C1	0.838%
NC(=O)c1cc(C2CCCN(CCc3ccccn3)C2)n[nH]1 (stereo not given)	-0.833%

target: Shiga toxin 2 (Escherichia coli O157:H7) (UniProt P09385+P09386); experiment: E. coli 0.157:H7 Shiga Toxin SOP - stx2 screening assay; type: functional; design: scale not given: direction of the effect not stated beside the values; conditions: 30 µM

SMILES	Percent Effect
CCN1CCN(c2ccc(CNC(=O)c3c(C)noc3C)cn2)CC1	-40.9%
CN(C)C(=O)NC1COC2(CCN(Cc3ccccc3)CC2)C1 (stereo not given)	-5.12%
O=C(CSC1CCc2ccccc2NC1=O)NCCO (stereo not given)	-11.3%
CN(C)C(=O)N1CCN(CCn2nc3ccccn3c2=O)CC1	-19.4%
O=C(c1ccc2c(c1)OCO2)N1CCCC(n2cccn2)C1 (stereo not given)	23.2%
CC(=O)N1CCC(c2nccnc2Oc2ccccc2)CC1	-5.88%
Cc1nc(C)n(CC2CCCN(CCOc3cccc(C#N)c3)C2)n1 (stereo not given)	12.2%
CC1(C(=O)N2CCOCC2)CN(Cc2ccccn2)CCO1 (stereo not given)	-6.1%
CN(Cc1ccco1)C[C@H]1OC[C@@H]2CCN(Cc3cccnc3)C[C@@H]21	-24.2%
Cc1csc(N2CCCN(Cc3noc(C)n3)CC2)n1	-19.8%
CCOc1ccc(CN(C)C(=O)NC(C)c2nncn2C)cc1 (stereo not given)	-14.2%
CCc1nc(CN2CCCN(C(=O)c3cnc[nH]3)CC2)cs1	-5.89%
CS(=O)(=O)NCc1n[nH]c2c1CCN(C(=O)c1ccsc1)C2	-7.46%
COc1cc(CC(O)CO)c(OC)c2c1OCO2 (stereo not given)	-10.5%
Cn1cc(CN2CC[C@H]3C[C@H](c4nc(C5CC5)cs4)O[C@@H]3C2)cn1	-28.1%
CNc1cncc(C2CCCN2C(=O)c2ccc3oc(=O)n(C)c3c2)n1 (stereo not given)	3.86%
Cc1noc(C)c1-c1cncc(C2CCCN2Cc2ccncc2)n1 (stereo not given)	-6.19%
CO[C@@H]1CC[C@H]2[C@H]1OCCN2C(=O)c1ccc(C)o1	-16.7%
CNS(=O)(=O)c1cccc(C(C)NCc2cccc(OC)c2)c1 (stereo not given)	-24.3%
CCc1nnsc1C(=O)N1CCOC(c2nc(C)n[nH]2)C1 (stereo not given)	-18.3%

SMILES	Percent Effect
Cc1nnc(CN2CCN(CCOc3ccccc3C#N)CC2)n1C	3.89%
CCN1CCN(c2ncc(-c3cc(C)no3)c(-c3ccoc3C)n2)CC1	-6.58%
O=C(CC1CC1)NCc1cc(=O)n2c(n1)CN(Cc1ccoc1)CCC2	-17%
CCc1nnsc1C(=O)NC1CCN(c2ccccn2)CC1	-24.7%
O=C(Cn1cc(-c2ccccc2)ncc1=O)Nc1ccncc1	-0.041%
COCCNC(=O)[C@H]1CN(Cc2scnc2C)C[C@H]2OCC[C@@H]12	0.32%
Fc1cccc(Oc2ccc(CNCC3CNc4ccnn4C3)cn2)c1 (stereo not given)	-101%
c1cnnc(N2CCCC2CNCc2nc(-c3ccsc3)no2)c1 (stereo not given)	-0.726%
CSCC(C)(O)CNC(=O)c1ccc(Br)cc1C (stereo not given)	-16%
COc1ccccc1-c1cc(C(F)(F)F)c2c(C)nn(CC(=O)O)c2n1	-13.7%
CCN(CC1CCOC1)C(=O)Nc1ccc(-n2cncn2)nc1 (stereo not given)	-25.9%
CN(C)c1ccc(C(=O)N2CCN(Cc3cscn3)CC2)cc1F	-20.8%
CCN(C(=O)CS(=O)(=O)Cc1cc(Cl)c2c(c1)OCCCO2)C1CC1	4.47%
CC1CN(C)c2ccccc2CN1C(=O)c1ccncc1 (stereo not given)	-12.6%
COc1ncc(NC(=O)Nc2cc(C)ccc2OC)cn1	-28.6%
CN(Cc1ccc(F)cc1)C(=O)NCC1(N2CCOCC2)CCSC1 (stereo not given)	-43.8%
c1ccc(-c2cnc(CNC3CCCN(c4cccnn4)C3)o2)cc1 (stereo not given)	4.96%
Cc1cccc(NC2CCN(C(=O)Nc3cc(F)cc(F)c3)CC2)n1	-78.9%
Cc1ncsc1CN1C[C@@H]2COC[C@]2(C(=O)NCC2CC2)C1	-13.5%
NC(=O)c1cc(C2CCCN(CCc3ccccn3)C2)n[nH]1 (stereo not given)	-5.89%

From ChEMBL document CHEMBL3988442, “University of Dundee, Small-Polar-MMV Screening Library” (2021)
